Screening data deposited in PubChem by National Center for Advancing Translational Sciences (NCATS).
Only some compounds are listed: those with a hit (about 14% of all), similar ones and a draw of the others.
FBPA Giardia inh: inhibitors of Giardia lamblia fructose-1,6-bisphosphate aldolase; actives 0.71% (n = 290,000); purified Giardia FBPA; Potency, µM (titrated, usually from 59.6 µM), inactives show at the highest dose activity, negative = inhibition, hits mostly inhibitors; A8B2U2; note: potency is the fitted concentration of half-maximal effect; % is set by controls: 0 for no effect and ±100 for the full control effect; nearly all actives have a fitted effect of over 55% in size
Target sequence (A8B2U2 whole entry, looked up): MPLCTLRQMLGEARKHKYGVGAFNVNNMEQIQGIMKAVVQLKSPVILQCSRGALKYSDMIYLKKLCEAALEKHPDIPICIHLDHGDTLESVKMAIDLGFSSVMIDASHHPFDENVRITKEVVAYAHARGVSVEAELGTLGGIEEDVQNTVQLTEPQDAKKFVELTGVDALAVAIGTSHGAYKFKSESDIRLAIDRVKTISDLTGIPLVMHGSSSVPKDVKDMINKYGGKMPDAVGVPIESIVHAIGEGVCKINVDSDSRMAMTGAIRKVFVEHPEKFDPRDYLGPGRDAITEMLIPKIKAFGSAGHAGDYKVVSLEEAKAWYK
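Giardia FBPA (40 nM reagent) was preincubated 10 min at RT with compound (up to 57.5 uM final), then substrate plus GAPDH/TPI/NAD/arsenate coupling system with diaphorase/resazurin was added; resorufin fluorescence (525/598 nm) was read after 20 min.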
Shiga inhibitor: blocks Shiga toxin action in Vero cells | Vero cells, Shiga toxin protein synthesis inhibition reporter | AID 2315 | inhibition, % at 38.7 µM | actives 9.2% (n = 290,000); in the data active = inhibition mostly above about 28%, no sharp cut-off; inactive = mostly below about 43%; note: 0% is about no effect
NS1 function inh: inhibitors of influenza NS1 protein function; AID 2326; Potency, µM (titrated, usually from 46.1 µM), without a hit: top-dose activity, positive = more growth; actives 0.4% (n = 270,000); calls by dose curve; note: potency is the fitted concentration of half-maximal effect; actives are rising curves; nearly all actives have a fitted effect of over 50% in size
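A cell-based growth assay was used: compounds that relieve NS1-induced slow growth of budding yeast raise OD600. Assay medium was yeast nitrogen base with ammonium sulphate and -URA supplement, pH 6.0, with 2% galactose.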
Cycloheximide cs: counter-screen hit for Shiga toxin inhibitors, cycloheximide. actives 12% (n = 300,000). max response, %. AID 2314. cell reporter, cycloheximide protein synthesis inhibition counterscreen; in the data active = max response mostly above about 13%, no sharp cut-off; inactive = mostly below about 14%; note: read at 38.3 µM for the half of the compounds with a filed dose; 0% is about no effect
LmPK inh: LmPK (Leishmania mexicana) enzyme inhibition; purified LmPK, Kinase-Glo ATP luminescence, 1 h; Potency, µM (series often up to 57.5 µM), without a hit: at the top dose activity change, negative = inhibition, hits mostly inhibitors; actives 0.37% (n = 290,000); note: potency is the fitted concentration of half-maximal effect; % is set by controls: 0 for no effect and ±100 for the full control effect
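qHTS format; LmPK 0.1 nM; substrates PEP 0.5 mM and ADP 0.1 mM. One-hour room-temperature incubation, then coupled luciferase luminescence; 0.5 nM enzyme wells mark activation.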
An asterisk follows results filed as active; ? = inconclusive; . = not tested or not shown. Unless noted, calls come from the whole dose curve; as a rule, active = well fitted curve in the direction sought with a large enough effect; inconclusive = small, poorly fitted or top-dose-only effect, or another doubt; inactive = no such curve, though single readings can be large; an effect the other way counts as inactive or inconclusive.

SMILES	FBPA Giardia inh	Shiga inhibitor	NS1 function inh	Cycloheximide cs	LmPK inh
O=C(O)/C=C/C(=O)Nc1ccc(NC(=O)c2ccccc2)c(Cl)c1	16%	-11	.	12	-25%
Cc1ccc(C(=O)N2CCC(C)CC2)cc1C	3%	35*	6%	17*	-3%
Cc1nnc(SCC(=O)Nc2cc(S(=O)(=O)N3CCCC3)ccc2Cl)s1	0%	-1	-7%	3	0%
Cc1ccc(N2C(=O)c3ccccc3NC2C(C)Cc2ccc3c(c2)OCO3)cc1 (centres undefined)	-8%	48*	27%	18*	3%
COC(=O)c1sc2ccccc2c1C(=O)OC	8%	-7	-1%	6	2%
CC1(C)NC(=O)N(CCOCCOc2ccc3ccccc3c2Br)C1=O	-4%	44	-5%	37*	9%
COc1ccc(N=Cc2c(O)[nH]c3ccccc23)cc1	-2%	40*	-29%	37*	-9%
Cc1ccc(C(=O)NCCSc2snnc2C)cc1	0%	71*	2%	54*	0%
CCN(CC)CCNC(=O)CCc1c(C)nc2c(c(C)nn2-c2ccc(C)cc2)c1C	7%	-14	2%	-8	-1%
CCOc1ccc(N(Cc2cc3ccc(C)cc3[nH]c2=O)C(=O)COC)cc1	6%	29	-11%	24*	0%
O=C(NCc1ccc(F)cc1)C(c1ccc(Cl)cc1)N(C(=O)c1csnn1)C1CC1 (centres undefined)	2%	-4	14%	-5	2%
O=C(O)c1ccc2c(c1)ncn2C1CCCCC1	2%	-2	4%	-4	-7%
CSc1cccc(NC(=S)N2CCC(N(C)C3CCCCC3C)CC2)c1 (centres undefined)	6%	13	.	1	2%
O=C(COC(=O)c1ccccc1SCC(=O)N1CCCC1)Nc1ccccc1	.	43	-4%	17*	-1%
COc1ccc(/C=N/NC(=O)c2cccc(NC(=O)c3ccccc3)c2)c(C(=O)O)c1OC	2%	28	19%	32*	0%
CCOc1cc(/C=C2\CN(CC)C/C(=C\c3ccc(O)c(OCC)c3)C2=O)ccc1O	-20%	3	-1%	24*	3%
C/C(=N\NC(=S)Nc1cccc(C)c1)c1cc2ccccc2o1	2%	3	7%	1	2%
CCC(C)NC(=O)C1CCCN(c2nc(C)cc(OC)n2)C1 (centres undefined)	5%	22	-4%	-5	0%
C/C(=N\NC(=O)c1nc2ccccn2c1C)c1cccc([N+](=O)[O-])c1	1%	-1	.	12	-1%
CC(C)OC(=O)[C@@H]1CC[C@H](C)[C@@H](CCCC=O)O1	3%	.	.	.	.
COC(=O)c1cc(C(=O)c2ccc(Cl)cc2)n2c(=O)/c(=C\N(C)C)sc12	0%	-18	.	4	0%
Cc1ccc(NC(=O)N2CCc3ccccc32)cc1C	-26%	98*	.	31*	?
O=C(CSc1ccc(F)cc1)Nc1ccc(N2CCOCC2)cc1	0%	30	-17%	27*	-2%
COc1cc(C(=O)NNc2nc3cc4c(cc3s2)OCO4)cc(OC)c1OC	-1%	-13	-5%	-2	5%
CC(C)c1ccc(NCCC(=O)c2ccc(Br)cc2)cc1	3%	-8	-6%	-4	3%
SMILES	FBPA Giardia inh	Shiga inhibitor	NS1 function inh	Cycloheximide cs	LmPK inh
S=C(Nc1ccccn1)NC1CCCCC1	0%	-2	-63%	16	1%
CCN(CC)c1ccc(NC2=C(Cl)C(=O)c3ccccc3C2=O)cc1	?	128*	-13%	60*	?
COc1ccc(C(=O)Nn2c(SCC(=O)NCC3CCCO3)nc3ccccc3c2=O)cc1 (centres undefined)	16%	-10	-5%	-2	?
COC(=O)[C@@]1(Cc2ccccc2)[C@H]2c3cc(C(=O)N4CCCC4)n(CC4CC4)c3C[C@H]2CN1C(=O)c1ccccc1	0%	.	.	.	.
CCOC(=O)c1[nH]c2ccccc2c1NC(=S)Nc1ccccc1	0%	28	9%	23*	-10%
Cc1cccc(OCCCn2c(=O)oc3ccccc32)c1	-10%	50*	-31%	22*	-2%
CSc1nc2ccc(S(=O)(=O)N3CCCC3)cc2s1	5%	25	-88%	-2	3%
C=CCn1c(CSc2ccc(C)cc2)n[nH]c1=S	?	-2	17%	-1	-13%
COc1ccc(N(CC(=O)Nc2cccc(C)c2)S(=O)(=O)c2ccc(C)cc2)cc1OC	9%	-5	-12%	-1	0%
CN(C)S(=O)(=O)c1ccc(NC(=O)CN2CCN(c3ccccn3)CC2)cc1	9%	-6	2%	2	-3%
Cc1cccc(NC(=O)CSc2nc3ccccc3nc2N2CCCC2)c1	4%	15	20%	10	-8%
Cc1ccc(C(=O)Oc2ccc(C(=O)COC(=O)C3CC(=O)N(Cc4ccco4)C3)cc2)cc1 (centres undefined)	4%	68*	-2%	29*	6%
CC(C)(C)c1ccc(C(=O)c2c[nH]c(C(=O)O)c2)cc1	?	36	.	29*	0%
COc1ccc(C(=O)NCCCc2ccccc2)cc1OC	5%	.	-12%	14*	-1%
O=C(O)c1cccc(S(=O)(=O)N2CCN(c3ccccn3)CC2)c1	4%	-5	1%	1	6%
Cc1ccc(OCc2cc(C(=O)NC3CCCCC3)no2)cn1	0%	-6	-13%	8	7%
CCCC(=O)Nc1cccc(-c2nc3ccccc3o2)c1	0%	33	4%	26*	3%
Oc1cc(O)c2c(c1)O[C@@H](c1ccc(O)c(O)c1)[C@H](O[C@@]1(c3cc(O)c(O)c(O)c3)Oc3cc(O)cc(O)c3[C@H](O)[C@@H]1O)C2	.	.	5%	.	.
Cc1cc(Cl)ccc1OCc1nnc2n1CCCCC2	-2%	21	2%	6	14%
COc1ccc2oc(=O)c(C(=O)NC(C)c3ccccc3)cc2c1 (centres undefined)	18%	54	3%	18*	-6%
COc1cccc(NC(=O)CCCCCn2nnc3ccccc3c2=O)c1	11%	4	-6%	13	6%
Cc1ccc2nc(C)/c(=N\O)c(C)nc2c1	.	86*	-30%	23*	-3%
O=C(Nc1ccccc1)C1CC(=O)N(Cc2ccccc2)C1 (centres undefined)	18%	12	0%	-3	-2%
Cn1c(CSc2ccccc2)c(C#N)c2ccccc21	-6%	81*	-58%	43*	-2%
CCOc1ccc2nc(SCC(=O)NCc3ccc(OC)cc3)[nH]c2c1	7%	63*	4%	21	-3%
O=C(NC(=S)NCc1cccnc1)c1ccccc1	1%	-11	9%	1	0%
CC(=O)c1cccc(NC(=O)c2ccc3c(c2)CCN3S(=O)(=O)c2ccccc2)c1	-2%	42	11%	24*	7%
O=c1c2c(nc3cc(-c4ccccc4)[nH]n13)CCS2	-19%	75*	0%	43*	-20%
